High-throughput results from PubChem.
Autofluor counter: counter-screen for toxin protease inhibitors: compound fluorescence | compound autofluorescence counterscreen, microsphere flow cytometry; stronger effect = higher value | fluorescence intensity (concentration not given with the values) | 360,000 tested, 3.1% active | AID 624483; in the data active = fluorescence intensity above about 16000; inconclusive = no clear call, values can overlap the other calls
BoNT A protease: BoNT A light chain protease inhibition; multiplex microsphere protease substrate cleavage, flow cytometry; inhibition, % at 10 µM; 360,000 tested, 0.17% active; AID 588499
Anthrax LF prot: anthrax lethal factor protease inhibition; P15917; multiplex microsphere protease cleavage assay, LF; inhibition, % at 10 µM; 360,000 tested, 0.12% active; AID 588501
Target sequence (P15917 whole entry, looked up): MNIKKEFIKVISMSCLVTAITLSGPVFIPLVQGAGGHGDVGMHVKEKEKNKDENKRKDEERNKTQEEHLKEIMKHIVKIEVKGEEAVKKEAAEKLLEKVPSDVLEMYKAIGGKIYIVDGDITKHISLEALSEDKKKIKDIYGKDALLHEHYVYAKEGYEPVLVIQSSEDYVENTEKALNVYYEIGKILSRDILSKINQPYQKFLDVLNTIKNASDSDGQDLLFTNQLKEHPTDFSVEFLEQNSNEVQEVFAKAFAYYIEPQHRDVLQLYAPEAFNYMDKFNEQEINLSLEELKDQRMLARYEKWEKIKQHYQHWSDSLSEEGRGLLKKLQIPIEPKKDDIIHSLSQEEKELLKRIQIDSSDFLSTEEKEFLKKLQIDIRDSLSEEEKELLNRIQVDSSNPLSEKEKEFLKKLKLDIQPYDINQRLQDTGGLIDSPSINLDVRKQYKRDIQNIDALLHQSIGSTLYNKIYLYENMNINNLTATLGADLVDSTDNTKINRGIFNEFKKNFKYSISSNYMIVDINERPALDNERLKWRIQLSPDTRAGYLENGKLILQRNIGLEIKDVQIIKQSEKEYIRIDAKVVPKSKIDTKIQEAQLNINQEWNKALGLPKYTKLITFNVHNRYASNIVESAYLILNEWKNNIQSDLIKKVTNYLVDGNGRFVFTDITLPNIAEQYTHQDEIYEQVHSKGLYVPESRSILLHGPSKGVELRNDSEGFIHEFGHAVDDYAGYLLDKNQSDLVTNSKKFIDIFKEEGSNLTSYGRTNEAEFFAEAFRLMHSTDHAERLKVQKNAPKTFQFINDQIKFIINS
SARS 3CLpro inh: SARS-CoV 3CLpro protease inhibition | 290,000 tested, 0.14% active | recombinant SARS-CoV 3CLpro, quenched FRET peptide cleavage | inhibition, % at 6 µM; in the data active = inhibition above about 12%
BoNT-F LC inh: BoNT F light chain protease inhibition; Multiplex microsphere protease cleavage assay, flow cytometry; inhibition, % at 10 µM; 360,000 tested, 0.22% active; AID 588497; in the data active = inhibition above about 35%, passing the limit was not always enough; inconclusive = no clear call, values can overlap the other calls
Of the large screens only hits and unclear results are named; the others gave an inactive call; ! = not active in a repeat. An excerpt weighted towards active compounds, which were near 3.5% of everything screened. Cut-off read from the data, not from the text of the source, unless noted: active = inhibition above about 30%; inconclusive = no clear call, values can overlap the other calls; inactive = below that.

CC1=CC(C)=Nc2ccc(C)cc2N1	Autofluor counter 18983!
COc1ccc(-c2ccc(SCC(=O)N3CCCC3)nn2)cc1OC	Autofluor counter 19444
Nc1nnc(SCC(=O)NC23CC4CC(CC(C4)C2)C3)s1	Autofluor counter 21047
COc1cc(OC)cc(-c2noc([C@H]3C[C@H](O)[C@@H](CO)O3)n2)c1	none (no result: SARS 3CLpro inh)
CCC1CCC(N2CCN(c3ccc(F)cc3)CC2)CC1 (centres undefined)	none
Cc1cccnc1NC(=O)C12CCC(C)(C(=O)O1)C2(C)C (centres undefined)	Autofluor counter 22033
COc1ccc(CN2C(=O)c3ccccc3C2=O)cc1C(=O)N(C)CC(=O)Nc1c(C)cccc1C	none (no result: SARS 3CLpro inh)
CC(C)(C)C(=O)OCc1cn(-c2ccccc2)nn1	none
COCCN=C1N[C@@H](c2cccc(C(F)(F)F)c2)C(C(=O)OC)=C(C)N1Cc1ccccc1	none
S=C(NCC1CCCO1)c1ccc(Br)cc1 (centres undefined)	none
COc1ccccc1-c1nnc(Sc2nc([N+](=O)[O-])nn2C)o1	Autofluor counter 16481
CC(C)Oc1ccc(C(=O)NCc2cccs2)cc1	Autofluor counter 23288, BoNT A protease inconclusive
CCN(Cc1ccccc1)C(=O)CSc1n[nH]c(N)n1	none
CS(=O)(=O)N(Cc1ccc(C(=O)NCCSc2ccccn2)cc1)c1ccccc1	none
CCOC(=O)/C(=N\Nc1ccccc1)S(=O)(=O)c1ccccc1	Autofluor counter 23295
C=CCNC(=S)NNC(=O)c1cccc2ccccc12	Autofluor counter 21284
Cc1cn2c(-c3ccncc3)nnc2s1	none
COc1cc(/C=N/n2cnnc2)ccc1OC(=O)c1ccco1	none
O=C(NC1CCCC1)C1C2C=CC(C2)C1C(=O)N1CCOCC1 (centres undefined)	Autofluor counter 21400, BoNT A protease inconclusive
CCN(CC)S(=O)(=O)c1cccc(S(=O)(=O)c2cccc(S(=O)(=O)N(CC)CC)c2)c1	Autofluor counter 22967, BoNT A protease inconclusive
O=C(Nc1cc(-c2ccccc2)nn1C1CCCCC1)c1ccc(Cl)cc1	none (no result: SARS 3CLpro inh)
Cc1cccc(C)c1-n1nnnc1SCc1nc(N)nc(N(C)C)n1	none (no result: SARS 3CLpro inh)
CCc1cc(=O)oc2c(C)c(OC(C)C(=O)N3CCC[C@@H]3C(=O)O)ccc12 (some centres undefined)	none
Cc1ccc2cc(CN(CC3CCCO3)C(=S)NCc3ccco3)c(=O)[nH]c2c1C (centres undefined)	none
Cc1ccc(Nc2nc(N)c([N+](=O)[O-])c(N3CCC(C)CC3)n2)cc1C	none
Cc1cccn2c(=O)c3cc(C(=O)NC4CCCCC4)c(=N)n(Cc4ccccc4)c3nc12	none
O=C(NCc1cccnc1)c1ccccn1	Autofluor counter 22039
Cc1c(CCO)c(=O)n(C)n1C(=O)c1ccc(F)cc1	none
CC(=O)NCc1ccc(-c2csc(N)n2)s1	none
Cc1ccc(N(C(=O)c2ccco2)C(C(=O)NC2CCCC2)c2cccnc2)cc1C (centres undefined)	none
O=C(NCCc1ccccc1)/C(=C\c1ccc([N+](=O)[O-])cc1)NC(=O)c1ccc(Br)cc1	none
O=C(/C=C/c1ccco1)N(Cc1cccc(F)c1)C1CCS(=O)(=O)C1 (centres undefined)	none
O=[N+]([O-])c1cccc(NC(=S)N2CCOCC2)c1	none
COc1ccc(CCC(=O)N2CCC3(CC2)OCCO3)cc1	Autofluor counter 16327
CC(=O)Nn1cc2c(c1-c1ccccc1)c(=O)n(C)c(=O)n2C	Autofluor counter 24616
Cc1cc(C(=O)Nc2cccc(C(=O)O)c2)c(C)o1	Autofluor counter 22853, BoNT A protease inconclusive
CN(C)CCCNCCCNC(=O)/C(=N\O)c1ccccn1	Autofluor counter 22814, BoNT A protease inconclusive
O=C(Nc1nccs1)C1CC2CCC1C2 (centres undefined)	none
O=C(CCNC(=O)c1ccc(Br)o1)NC1CCCC1	Autofluor counter 16174, BoNT A protease inconclusive
Cc1ccc(NC(=O)NNC(=O)c2cccs2)cc1	none
CCC(C)c1ccccc1NC(=O)COC(=O)c1ccc(C)c(NC(=O)c2ccco2)c1 (centres undefined)	Autofluor counter 21016
O=C(Nc1ccc(F)cc1)NC1(C(=O)NCc2ccco2)CCCCC1	Autofluor counter 16458
CC(=O)NC1(C(F)(F)F)NC(=O)N(C2CCCCC2)C1=O (centres undefined)	Autofluor counter 22952
COC(=O)c1ccc(-n2nnnc2SCC(=O)NCc2cccc(C(=O)O)c2)cc1	none
CC(C)CSc1nc2ccccc2[nH]1	none
Cc1cc2nc(-c3cccnc3SCC(=O)NCc3ccco3)[nH]c2cc1C	Autofluor counter 22154
O=C(Oc1ccc(N2C(=O)CCC2=O)cc1)c1ccco1	none
O=C(O)c1ccc2c(c1)C(=O)N(C(Cc1ccc(O)cc1)C(=O)O)C2=O (centres undefined)	Autofluor counter 21507
CCn1c2ccccc2c2cc(NC(=O)CSc3nnc(-c4ccccc4OC)n3N)ccc21	Autofluor counter 17821, BoNT A protease inconclusive
CCOCCn1c(CC)nc2ccccc21	none
CSc1nc(NCc2ccco2)c2c3c(sc2n1)CN(C)CC3	none (no result: Autofluor counter, BoNT A protease, Anthrax LF prot, BoNT-F LC inh)
FC(F)(F)c1ccc(Oc2ccc3c(C(F)(F)F)cc(C(F)(F)F)nc3n2)cc1	Autofluor counter 22830
COc1ccccc1CNC(=O)c1cnccn1	Autofluor counter 17158
CCOC(=O)CC(C#N)c1cn(C)c2ccccc12 (centres undefined)	none
Cn1c(SCC(=O)NC(C)(C)C)nnc1-c1cccc(NC(=O)c2ccccc2F)c1	none
Cc1ccc2[nH]c3c(N4CCN(Cc5ccccc5)CC4)ncnc3c2c1	none
O=C(c1ccco1)N1CCN(C(=O)c2cc(=O)[nH]c3ccccc23)CC1	none (no result: SARS 3CLpro inh)
CCOC(=O)c1ccc(Nc2c(CC)c(C)nc3ncnn23)cc1	Autofluor counter 17060
CCc1ccc(N(C(=O)Cc2cccs2)C(C(=O)NC2CCCCC2)c2cn(C)nc2C)cc1 (centres undefined)	Autofluor counter 23253, BoNT A protease inconclusive
COc1cc(OC)c(C2C(C(=O)Nc3ccc(C)cc3C)=C(C)Nc3ncnn32)cc1OC (centres undefined)	Autofluor counter 23198
CC1=CC(C)(C)N(C(=O)c2ccccc2)c2ccc(C)cc21	none
CCCCOC(=O)c1ccc(NC(=O)c2ocnc2C)cc1	Autofluor counter 24702, BoNT A protease inconclusive
CCc1cccc2c1NC(=O)[C@]21[C@@H]2C(=O)N(Cc3ccccc3)C(=O)[C@@H]2[C@@H]2CCCN21	none
COc1cc2[nH]c(=S)n(-c3ccccc3)c(=O)c2cc1OC	none
COc1ccccc1Cc1nnnn1CC(=O)O	none
CCCCC(CC)C1OCC(CN2CCCC2)O1 (centres undefined)	Autofluor counter 19353, BoNT A protease inconclusive
CN(C)Cc1c(C(=O)N/N=C/c2ccc(OCc3c(F)cccc3Cl)cc2)nnn1-c1nonc1N	none
Cc1cccc(-n2ncc3c(N4CCCc5ccccc54)ncnc32)c1	Autofluor counter 20241
CCCCNC(=O)CCn1ccc2cc(S(=O)(=O)N3CCCC3)ccc21	none
O=c1[nH]cnc2c1sc(=S)n2-c1ccccc1	Autofluor counter 22624
Cc1ccccc1NC(=O)c1ccc(CSc2ncccn2)cc1	Autofluor counter 16598
